VACV Venus inh: vaccinia inhibition (Venus reporter); AID 720580; Potency, µM (highest dose often 36.5 µM), hits mostly inhibitors; Vaccinia virus Venus reporter expression, fluorescence; 0.46% of 330,000 active; calls by dose curve; tested in A549 cells; note: nearly all actives have a fitted effect of over 30% in size
NS1 inh: inhibitors of influenza NS1 protein function | AID 2326 | 0.4% of 270,000 active | Potency, µM (top dose mostly 46.1 µM); calls by dose curve; note: actives are rising curves; nearly all actives have a fitted effect of over 50% in size
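Growth recovery, yeast-based: influenza A NS1 expressed in S. cerevisiae causes slow growth, and suppressors are detected by OD600. The parent strain without NS1 is used as positive control.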
HCV inh: inhibitors of hepatitis C virus infection. Huh7.5.1 HCVcc-Cre infection, luciferase reporter, 44 h. Potency, µM (titrated, usually from 41.8 µM), actives largely listed as inhibitors. 3.4% of 340,000 active
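Cells (1,000/well) were plated 4 h before compound, then infected with HCVcc-Cre virus (~0.5 moi). After 44 h further culture, infection was read as luciferase luminescence following a 15 min substrate incubation at room temperature.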
VACV mCherry inh: vaccinia inhibition (mCherry reporter). Vaccinia virus mCherry reporter infection, fluorescence. Potency, µM (top dose mostly 36.5 µM), most hits filed as inhibitors. 0.63% of 310,000 active; calls by dose curve; tested in A549 cells; note: nearly all actives have a fitted effect of over 35% in size
Pf growth 96h: P. falciparum growth inhibition at 96 hours; P. falciparum luciferase reporter growth, 96 h; Potency, µM (titrated, usually from 28.7 µM), most hits filed as inhibitors; 6.9% of 320,000 active
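Cell-based qHTS: luciferase-tagged P. falciparum in erythrocytes (2% hematocrit, 0.05% parasitemia final) incubated with compounds for 96 hours, 37 C, 5% CO2; luciferase detection reagent then added and luminescence measured.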
Pf growth 48h: P. falciparum growth inhibition at 48 hours (one generation); 5.9% of 310,000 active; Potency, µM (highest dose often 28.7 µM), hits mostly inhibitors; P. falciparum luciferase growth in erythrocytes, 48 h
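Compounds are pin-transferred into medium, infected erythrocytes (2% hematocrit, 0.1% parasitemia final) are added, and plates sit one parasite generation at 37 C in 5% CO2. Detection reagent is then added and luminescence measured.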
Each line names hits and unclear results; the compound was inactive in the other large screens. Shown are actives, neighbours in structure and some others; about 11% of the full set was active somewhere. Unless noted, calls come from the whole dose curve; as a rule, active = well fitted inhibition curve with a large enough effect; inconclusive = small, poorly fitted or top-dose-only effect, or another doubt; inactive = no such curve, though single readings can be large or run the other way.

COc1ccccc1NS(=O)(=O)c1ccc(N/N=C/C=C/c2ccccc2[N+](=O)[O-])c([N+](=O)[O-])c1	Pf growth 96h inconclusive, Pf growth 48h inconclusive
O=c1c2c3c(sc2nc(NCCO)n1-c1ccccc1)CCCC3	none
CCOc1ccc(S(=O)(=O)N2CCC(C(=O)Nc3ccccc3N3CCCC3)CC2)cc1	none (no result: NS1 inh, HCV inh, Pf growth 96h, Pf growth 48h)
Cc1ccc(S(=O)(=O)CCC(=O)OC(C)C(=O)NC2CCCCC2C)cc1 (configuration not stated)	none (no result: NS1 inh)
O=C(Nc1ccc(N2CCN(C(=O)c3ccco3)CC2)cc1)c1ccc([N+](=O)[O-])cc1Cl	HCV inh inconclusive, Pf growth 96h inconclusive, Pf growth 48h 11.7µM (no result: VACV Venus inh, VACV mCherry inh)
COc1ccc(S(=O)(=O)NC2CCCCC2)cc1-n1cnnn1	Pf growth 96h 2.62µM
COc1ccc(NC(=O)COc2ccc(S(=O)(=O)N3CCOCC3)cc2C)cc1OC	HCV inh inconclusive, Pf growth 96h inconclusive
COc1cc(/C=C/c2nc3ccccc3c(=O)n2-c2ccccc2O)ccc1O	HCV inh inconclusive, VACV mCherry inh inconclusive, Pf growth 96h 9.28µM, Pf growth 48h 9.28µM
CCCCOc1ccc(-c2nnn(CCC(=O)N3CCOCC3)n2)cc1	Pf growth 96h 9.3µM
CCn1c(/C=C/N(C)c2ccccc2)[n+](CC)c2ccc(Cl)cc21	HCV inh 32µM, Pf growth 96h 0.13µM, Pf growth 48h 0.74µM
O=C(O)c1ccc(-n2c(/C=C\c3ccc(O)cc3)nc3ccccc3c2=O)cc1	none (no result: NS1 inh, HCV inh, Pf growth 96h, Pf growth 48h)
COc1cc2nc(N3CCN(C(=O)[C@H]4COc5ccccc5O4)CC3)nc(N)c2cc1OC	Pf growth 96h 3.7µM, Pf growth 48h 3.7µM
CC(NC1CCCCC1)C(O)C12CC3CC(CC(C3)C1)C2 (configuration not stated)	HCV inh inconclusive, VACV mCherry inh inconclusive, Pf growth 48h 7.4µM (no result: Pf growth 96h)
CN(C)CCCNC(=S)Nc1ccc(Oc2ccccc2)cc1	HCV inh inconclusive, Pf growth 96h inconclusive (no result: NS1 inh)
COc1ccc(S(=O)(=O)N2CCC(C(=O)NCC3CCCO3)CC2)cc1C (configuration not stated)	none
COCCn1cnc2c1c(=O)n(CC(=O)OCC(=O)NCCCc1ccccc1)c(=O)n2Cc1ccccc1	Pf growth 96h inconclusive, Pf growth 48h inconclusive
CCOc1ccc(S(=O)(=O)N2CCC(C(=O)N3CCc4ccccc4C3)CC2)cc1	VACV Venus inh inconclusive, Pf growth 96h 2.9µM, Pf growth 48h inconclusive
COc1ccc(S(=O)(=O)N2CCC(C(=O)N3CCc4ccccc4C3)CC2)cc1	Pf growth 48h inconclusive
CCn1c(/C=C/Nc2ccccc2)[n+](CC)c2ccc(Cl)cc21	Pf growth 96h 8.3µM, Pf growth 48h inconclusive
Cc1cnc(NC(=O)[C@H](C)N2C(=O)C3CCCCC3C2=O)s1 (some centres not stated)	none
CCC(=O)[C@@]1(C)[C@H](C)C[C@H]2[C@@H]3CCC4=CC(=O)C=C[C@]4(C)[C@H]3[C@@H](O)C[C@@]21C	Pf growth 48h 2.3µM (no result: NS1 inh)
Cc1cc(C)c(S(=O)(=O)N2CCN(C(=O)C3COc4ccccc4O3)CC2)c(C)c1 (configuration not stated)	HCV inh 11µM, Pf growth 48h inconclusive (no result: VACV Venus inh, NS1 inh, VACV mCherry inh)
Cc1ccc(O)c(C(=O)c2cc(C(=O)NCCc3ccccc3)c(=O)n(CCc3ccccc3)c2)c1	HCV inh inconclusive, Pf growth 96h 1.47µM, Pf growth 48h 1.85µM
CC(=O)OCCNC(=O)c1cc2ccccc2oc1=O	Pf growth 96h 1.7µM (no result: VACV mCherry inh)
O=C(Nc1ccon1)c1cc2c(s1)CCCC2	none (no result: VACV Venus inh, VACV mCherry inh)
COc1cccc(/C=C2\SC(=S)N(CCC(=O)N3CCCCC3CCO)C2=O)c1 (configuration not stated)	HCV inh inconclusive, Pf growth 96h inconclusive, Pf growth 48h inconclusive (no result: VACV Venus inh, VACV mCherry inh)
CCCC(=O)N(CCc1ccc(OC)cc1)Cc1nc2ccccc2c(=O)[nH]1	HCV inh inconclusive, Pf growth 96h 10µM (no result: Pf growth 48h)
O=C(NCCc1ccccc1)c1cc2ccccc2oc1=O	Pf growth 96h 9.3µM (no result: VACV Venus inh, VACV mCherry inh)
COc1cc(CNCCc2ccccc2)ccc1OCC(N)=O	none
Oc1ccccc1C1NCc2ccccc2-n2cccc21 (configuration not stated)	Pf growth 48h 13µM
Cc1ccc(S(=O)(=O)N2CCN(C(=O)C3COc4ccccc4O3)CC2)cc1C (configuration not stated)	Pf growth 48h inconclusive (no result: HCV inh, Pf growth 96h)
O=C(Nc1ccc2c(c1)CCCN2C(=O)c1ccco1)c1cc([N+](=O)[O-])ccc1Cl	HCV inh inconclusive, VACV mCherry inh inconclusive, Pf growth 96h inconclusive, Pf growth 48h 14.7µM (no result: NS1 inh)
COc1c(/C=N/Nc2ccc([N+](=O)[O-])cc2[N+](=O)[O-])c(C)nn1-c1ccccc1	Pf growth 96h inconclusive
O=C(NCc1ccco1)C1CCN(S(=O)(=O)c2ccccc2C(F)(F)F)CC1	Pf growth 96h inconclusive, Pf growth 48h 10µM (no result: VACV Venus inh, NS1 inh, VACV mCherry inh)
C[C@]12C=CC(=O)C=C1CC[C@@H]1C2[C@@H](O)C[C@@]2(C)C1CC[C@]2(O)C(=O)COC(=O)CCC(=O)O (some centres not stated)	none
COC(=O)CN1C(=O)N/C(=C/c2cc3c(cc2OC)OCO3)C1=O	none (no result: NS1 inh)
CCN(CC)C(=O)Oc1cc2c(-c3cc4cccc(OC)c4o3)cc(=O)oc2cc1C	HCV inh 6.3µM, Pf growth 96h 10µM, Pf growth 48h 10µM
CCN1C(=NCCOC)N[C@@H](c2ccccc2)[C@H](C(=O)OC)[C@H]1C	none
O=C(Nc1ccon1)c1cc2c(s1)CCCCCC2	HCV inh inconclusive, Pf growth 48h 3.7µM (no result: VACV Venus inh, VACV mCherry inh, Pf growth 96h)
CCOc1ccc(S(=O)(=O)N2CCCC(C(=O)NCc3ccco3)C2)cc1 (configuration not stated)	none (no result: VACV Venus inh, VACV mCherry inh)
COC(=O)C(Cc1ccc(O)cc1)NC(=O)C12CC3CC(CC(C3)C1)C2 (configuration not stated)	Pf growth 96h inconclusive
Cc1csc(NC(=O)C2CC(=O)N(Cc3ccco3)C2)n1 (configuration not stated)	none
COc1cc(S(=O)(=O)NCC2COCCO2)ccc1-n1cnnn1 (configuration not stated)	Pf growth 96h 11.7µM
CC(=O)CCc1c(C)nc2ccc(C(=O)O)cc2c1Cl	none
COc1cc(/C=C/c2nc3ccccc3c(=O)n2-c2cccc(O)c2)ccc1O	HCV inh inconclusive, VACV mCherry inh inconclusive
Cc1c(N=C2N=C(NC(=O)c3cccs3)c3ccccc32)c(=O)n(-c2ccccc2)n1C	HCV inh 10µM (no result: NS1 inh)
O=C1NCCC/C1=N\Nc1ccc(Br)cc1	none
Cc1cc(OCC(=O)Nc2ccc(S(=O)(=O)N3CCN(C)CC3)cc2)ccc1Br	HCV inh inconclusive, Pf growth 96h 6.57µM, Pf growth 48h 11.7µM
O=C(CN1NS(=O)(=O)c2ccccc2C1=O)Nc1ccccc1OC(F)F	none (no result: VACV Venus inh, VACV mCherry inh, Pf growth 48h)
CN(C)CCCNc1nc2sc3c(c2c(=O)n1CCc1ccccc1)CCCCC3	HCV inh inconclusive, Pf growth 96h 4.1µM, Pf growth 48h 6.6µM

Compound activity (PubChem BioAssay)
